# Source: PubChem BioAssay
# Most compounds without a hit are left out; they make up all but 8.7% or so of the library.
# DAT uptake mod – human DAT dopamine uptake with cocaine, either direction; LLC-PK1 hDAT cells, [14C]-dopamine uptake with cocaine IC80; actives deviate in either direction; B-score at 10 µM; hit rate 1.3% among 110,000; AID 449768;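 active = Z score or B-score, a plate-position-corrected score, falls beyond the plate's 99.7% confidence bounds, in either direction; inactive = both scores lie inside the 99.7% bounds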;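 note: scored against the spread of the other compound wells on the same plate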
# PostGolgi yeast – growth inhibition of a yeast mutant, post-Golgi transport screen | post-Golgi transport phenotypic cell assay | inhibition, % at 10 µM | hit rate 0.9% among 98,000;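 note: yeast cells grown in 1536-well plates; yeast grown about 18 h at 30C before absorbance read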
# TNAP act DEA – activators of human TNAP at intermediate phosphate acceptor; purified TNAP, CDP-star luminescence, 100 mM DEA, 30 min; stronger effect = higher value; scale: 0 levamisole-inhibited, 1 vehicle-only enzyme; activation factor at 20 µM; 64,000 tested, under 10 active; AID 813;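 active = activation factor of at least 2 at 20 µM, relative to controls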
# Target sequence (P05186 whole entry, looked up): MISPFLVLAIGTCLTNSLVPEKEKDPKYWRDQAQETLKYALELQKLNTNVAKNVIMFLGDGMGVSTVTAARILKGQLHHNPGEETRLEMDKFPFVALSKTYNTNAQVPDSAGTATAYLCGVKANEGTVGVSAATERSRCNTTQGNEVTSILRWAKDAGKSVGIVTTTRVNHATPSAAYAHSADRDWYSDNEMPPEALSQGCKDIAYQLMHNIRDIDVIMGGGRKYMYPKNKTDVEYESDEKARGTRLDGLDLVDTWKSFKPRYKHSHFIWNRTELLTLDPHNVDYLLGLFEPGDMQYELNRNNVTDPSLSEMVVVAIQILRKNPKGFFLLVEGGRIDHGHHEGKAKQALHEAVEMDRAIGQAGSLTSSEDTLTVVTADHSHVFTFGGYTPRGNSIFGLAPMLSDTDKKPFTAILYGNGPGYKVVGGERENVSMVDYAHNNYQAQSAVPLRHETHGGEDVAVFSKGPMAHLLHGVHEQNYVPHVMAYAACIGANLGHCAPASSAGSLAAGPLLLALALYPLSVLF
# Cav32 inh – blocks human Cav3.2 T-type calcium channel. O95180. Cav3.2-expressing cells, Fluo-4 calcium fluorescence FDSS; stronger effect = lower value. B-score at 10 µM. hit rate 4% among 100,000. AID 449739;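 active = single-dose well whose peak fluorescence ratio is a statistical outlier from its plate by either plate-standardised score or position-corrected B-score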
# Smad3 inh – inhibitors of human Smad3 transcription factor binding; TR-FRET Smad3/Dy647-FoxH1 peptide binding, europium anti-His; P84022; hit rate 0.29% among 88,000; AID 630; inhibition, % at 25 µM;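 active = compounds that reduce the energy-transfer binding signal between the protein and its labelled peptide by more than half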;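 note: 0% = Smad3 plus labelled peptide maximal FRET and 100% = peptide-only background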
# PostGolgi ctrl – growth of the yeast control strain, post-Golgi counter-screen | efflux-deficient yeast background strain, growth absorbance A615, 16 h | inhibition, % at 10 µM | hit rate 5% among 98,000 | AID 738
# An asterisk follows results filed as active; . = no result shown. Cut-off read from the data, not from the text of the source, unless noted: active = inhibition above about 30%; inactive = the rest.
SMILES,DAT uptake mod,PostGolgi yeast,TNAP act DEA,Cav32 inh,Smad3 inh,PostGolgi ctrl
CCCOc1ccc(-c2nnc(-c3cccs3)o2)cc1,-1,.,.,-0.2,-76,.
O=C(NCCO)c1cccc(Nc2nc(-c3ccccc3)c3cc(Cl)ccc3n2)c1,1.8,5,.,1.3,.,49*
CN1CCN(C(=O)N2c3ccccc3C=Cc3ccccc32)CC1,0.74,2,1,0.71,-17,-1
CN(C)S(=O)(=O)Oc1ccsc1C(=O)Nc1ccccc1Cl,-2.3,4,.,.,.,15
Cc1ccc2cc(C(c3nnnn3C3CCCC3)N3CCN(c4ccc(F)cc4)CC3)c(=O)[nH]c2c1 (configuration not stated),3.7*,2,0.8,-5.3*,3,8
FC(F)(F)c1nc(N2CCCC2)ncc1-c1nnnn1-c1ccc(Cl)cc1,-0.67,22,.,-4.8*,.,58*
CC(=O)N(C)/C=C1\Sc2ccccc2C1=O,.,5,.,.,-28,44*
CCOC(=O)c1c(NC(=O)CSc2nnc(CNc3ccc(OC)cc3)n2C)sc(C)c1C,1.1,0,0.9,-6.6*,12,24
COc1ccc(C)cc1S(=O)(=O)N(CC(=O)O)c1ccc(C)cc1,0.43,11,0.9,-0.62,-5,0
Cc1cccc(N2CCN(C(=O)C34CC5CC(CC(C5)C3)C4)CC2)c1C,-0.073,-4,0.9,-1.2,8,51*
CCc1nc(C)cn1S(=O)(=O)c1ccc(Cl)c(Cl)c1Cl,.,-1,1,-3.6*,5,17
COc1cccc2c1C(=O)c1c(O)c3c(c(O)c1C2=O)C[C@](O)(C(=O)CO)C[C@@H]3O[C@@H]1C[C@H](N)[C@@H](O)[C@H](C)O1,.,.,.,.,9,.
CCCCOCCCn1c(-c2ccco2)nc2nc3ccccc3nc21,3.5*,11,0.9,0.64,2,17
O=C(CS(=O)(=O)Cc1ccccc1)N1CCN(Cc2ccc3c(c2)OCO3)CC1,0.2,-4,1,0.98,-6,-1
CCN(CC)C(=O)CSc1nnc(-c2ccccc2)n1-c1ccccc1,-0.016,1,0.9,-0.034,1,4
CC1CCN(C(=O)N2c3ccccc3Sc3ccccc32)CC1,-0.64,-1,.,0.11,5,23
CCOC(=O)c1cc2c(=O)n3ccccc3nc2n(CCCOC)c1=NC(=O)c1cccnc1,.,0,1.1,.,19,3
O=C(CCN1CCCC1)Nc1cccc(Br)c1,-0.81,2,0.9,1.5,-1,-6
COC(=O)Cn1c(C(=O)N2CCCC2)cc2c1C[C@H]1CN(C(=O)c3ccccc3)[C@@](Cc3ccc(F)cc3)(C(=O)OC)[C@@H]21,0.22,.,.,-0.6,.,.
C=CCNC(=O)c1nn2cccnc2c1Cl,0.92,-5,0.9,-0.28,4,9
CCOc1ccc(/C=C/[N+](=O)[O-])c2ccccc12,-2.8,78*,.,0.87,.,81*
Cc1ccccc1OCc1nnc2c3cnn(C)c3ncn12,0.93,-9,0.7,0.24,-3,34*
C/C(=N\S(=O)(=O)c1ccc(C)cc1)N1CCN(S(=O)(=O)c2ccccc2)C1C(C)C (configuration not stated),0.91,-12,.,-0.28,8,15
CCOc1ccccc1NC1c2ccccc2C(=O)N1c1cccnc1 (configuration not stated),-0.22,4,1,1.5,-5,10
CCC(C)(C)NC(=O)C(c1ccc(OC)cc1)N(Cc1cccs1)C(=O)CCC(=O)Nc1cc(C)on1 (configuration not stated),2.1,.,.,-5.5*,9,.
SMILES,DAT uptake mod,PostGolgi yeast,TNAP act DEA,Cav32 inh,Smad3 inh,PostGolgi ctrl
COc1ccc(-c2nc(CN3CCC(C(=O)NC(C)C)CC3)c(C)o2)cc1OC,.,.,0.9,.,1,.
O=C(Nc1cnc2sccn2c1=O)c1ccc(Cl)cc1Cl,-0.0048,-3,.,-0.042,.,32*
O=C(/C=C/c1ccc(Cl)cc1)NCCN1CCOCC1,-7.8*,3,.,0.57,.,11
COc1ccc(/C=N/NC(=O)COc2ccccc2-c2ccccc2)cc1,-1.2,13,.,-2.8,.,56*
COCC(=O)Nc1cc(OC)ccc1OC,-0.71,3,0.9,0.33,4,-2
Fc1ccc(-n2nnc(-c3ccnc4ccccc34)n2)cc1,0.27,.,.,-0.067,.,.
O=C(c1ccc(C#Cc2ccccc2)o1)N1CCN(c2ccccn2)CC1,0.35,-1,1,-0.77,4,42*
CCCNC(=S)N1CCC(c2nc3cc(C)c(C)cc3[nH]2)CC1,0.83,7,.,-0.44,.,3
O=S(=O)(N/N=C1/CCCc2ccccc21)c1ccc(Br)cc1,-0.15,.,.,-4.2*,0,.
O=C(O)c1ccc(-n2nnnc2SCc2ccccc2F)cc1,0.006,-4,0.9,-4.1*,-10,-5
CCCCCC(=O)N1CCN(c2ccc(C(C)=O)cc2F)CC1,0.47,3,1,0.58,0,7
Cc1cc(C(=O)CSc2nncs2)c(C)n1-c1c(C)n(C)n(-c2ccccc2)c1=O,-0.052,-6,0.9,0.35,4,36*
CCCc1cc(=O)[nH]c(SCc2ccccc2Cl)n1,-1.7,4,.,-3.2,14,45*
Cc1nc2c(C(=O)NCCC(C)C)c[nH]n2c(=O)c1Cc1ccccc1F,0.0028,12,.,-5.2*,14,-3
CCN1CCN(C(=O)Cn2c(=O)sc3ccccc32)CC1,0.11,10,1,0.91,-2,9
CNS(=O)(=O)c1ccc(NC(=O)c2nc3nc(C)cc(C(F)F)n3n2)cc1,-0.13,-7,.,0.35,.,-8
CCN(CC)C(=O)Cn1c(=O)n(-c2ccccc2)c(=O)n1CC(=O)N(CC)CC,-9.6*,8,0.9,0.15,7,14
COCCCn1c2nc3ccccc3nc2c2c(=O)n(-c3ccccc3OC)cnc21,-0.25,34*,0.9,0.92,1,4
Cc1sc2nc(C(C)Nc3ccccc3N3CCOCC3)[nH]c(=O)c2c1C (configuration not stated),-7.5*,-16,0.9,-2.4,-3,11
CCS(=O)(=O)CCSc1nc(C)cc(C)c1C#N,-0.78,3,0.9,-0.098,-11,4
O=C(NCc1cccnc1)C(=O)NCC1OCCN1S(=O)(=O)c1ccc(Cl)cc1 (configuration not stated),0.79,.,.,0.37,.,.
O=C(Cc1c(C(=O)O)[nH]c2ccccc12)NC1CCN(Cc2ccccc2)CC1,.,.,0.9,.,.,.
Cc1ccc(SCCNC(=S)Nc2cc(C)ccc2C)cc1,1.3,-2,.,-4.1*,2,15
Cn1c(=O)[nH]c(=O)c2c1nc(N1CCC(Cc3ccccc3)CC1)n2Cc1ccccc1,-0.51,19,1,-0.79,-8,2
CCSc1nnc(-c2cccc(S(=O)(=O)N(CC)CC)c2)n1Cc1ccccc1,0.22,-10,0.9,-2,4,12
Cc1cc(N2CCC(C(=O)N3CCN(c4cccc(C)c4C)CC3)CC2)n2ncnc2n1,0.92,20,0.9,-0.93,6,-2
Cc1cccc(CS(=O)(=O)Cc2ccc(C(=O)NCCCN3CCOCC3)o2)c1,.,-5,1,.,.,-2
